Among the data in the supplement of paper PMC4188521 are cell viability remaining values, retold here.

Compound in the experiment: CCc1cnn2c(NCc3ccc[n+]([O-])c3)cc(N3CCCC[C@H]3CCO)nc12 [dinaciclib]
In words: cell viability remaining relative to DMSO control; higher = less cytotoxic (more viable cells). Particulars: 100 nM; 24 h. As to the method:
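Solid tumor cell lines were treated with dinaciclib (100 nM) for 24 hr. Viability was measured by CellTiter-Glo ATP luminescence and expressed as % of DMSO-treated control wells (mean of 2-6 plates, triplicate wells per plate).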
For the target SW1271, the cell viability remaining amounted to 80.7%. Under CAPAN2 stands 51.4%. As for SH4, the figure is 64.5%; as for HS695T, 72.9%; as for NCI-H2110, 56.9%. Turning to OE19, the cell viability remaining is 77.7%. Turning to DBTRG05MG, the cell viability remaining was found to be 81.7%. Consider SW1783, for which the cell viability remaining was 72.9%. For the target SNGM, the cell viability remaining is 98.3%. Take COLO829: the cell viability remaining was 24.8%. Regarding YAPC, the cell viability remaining was found to be 56.3%. Under AU565 stands 39.3%; under H2122, 48.2%.

H1437: the cell viability remaining was 41.9%. For SW48, the cell viability remaining is 55.8%.

On to DETROIT562, for which the cell viability remaining turned out to be 34.6%. In the case of COV644, the cell viability remaining was 23.3%. Consider DLD1, for which the cell viability remaining was 46.8%.

Consider CAPAN1, for which the cell viability remaining came to 85.3%. Under SW900 stands 74.3%.

In the case of HEC59, the cell viability remaining came out at 67.6%. SKMEL5: the cell viability remaining is 76.8%.

On to CAL120, for which the cell viability remaining was determined as 76.8%. For 769P, the cell viability remaining is 57.5%. As to H1703, the cell viability remaining is 5.5%.

On to U2OS, for which the cell viability remaining came out at 36.4%. With NCI-H1395, the cell viability remaining worked out at 36%. As for HCC1806, the figure is 60%; as for HS934T, 124%; as for 2313287, 65.6%. Under SAOS2 stands 32.2%.

With DU145, the cell viability remaining was 81.7%. Under SKBR3 stands 51.1%; under SKMEL31, 66.9%.

Consider SW1417, for which the cell viability remaining was 83.7%. As for CHAGOK1, the cell viability remaining turned out to be 52.5%. As for 22RV1, the cell viability remaining was 50.2%. Consider OVMANA, for which the cell viability remaining was 87.9%. As to OVISE, the cell viability remaining worked out at 94.6%. On to H82, for which the cell viability remaining was 12.6%.
